RecA splice inh: blocks M. tuberculosis RecA intein splicing; P9WHJ3; cell-free RecA intein splicing, fluorescence; inhibition, % (concentration not given with the values); 290,000 compounds, 0.75% hits; in the data active = inhibition above about 30%;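 note: 0% = vehicle wells and 100% = reference inhibitor control wells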
Target sequence (P9WHJ3 whole entry, looked up, canonical isoform): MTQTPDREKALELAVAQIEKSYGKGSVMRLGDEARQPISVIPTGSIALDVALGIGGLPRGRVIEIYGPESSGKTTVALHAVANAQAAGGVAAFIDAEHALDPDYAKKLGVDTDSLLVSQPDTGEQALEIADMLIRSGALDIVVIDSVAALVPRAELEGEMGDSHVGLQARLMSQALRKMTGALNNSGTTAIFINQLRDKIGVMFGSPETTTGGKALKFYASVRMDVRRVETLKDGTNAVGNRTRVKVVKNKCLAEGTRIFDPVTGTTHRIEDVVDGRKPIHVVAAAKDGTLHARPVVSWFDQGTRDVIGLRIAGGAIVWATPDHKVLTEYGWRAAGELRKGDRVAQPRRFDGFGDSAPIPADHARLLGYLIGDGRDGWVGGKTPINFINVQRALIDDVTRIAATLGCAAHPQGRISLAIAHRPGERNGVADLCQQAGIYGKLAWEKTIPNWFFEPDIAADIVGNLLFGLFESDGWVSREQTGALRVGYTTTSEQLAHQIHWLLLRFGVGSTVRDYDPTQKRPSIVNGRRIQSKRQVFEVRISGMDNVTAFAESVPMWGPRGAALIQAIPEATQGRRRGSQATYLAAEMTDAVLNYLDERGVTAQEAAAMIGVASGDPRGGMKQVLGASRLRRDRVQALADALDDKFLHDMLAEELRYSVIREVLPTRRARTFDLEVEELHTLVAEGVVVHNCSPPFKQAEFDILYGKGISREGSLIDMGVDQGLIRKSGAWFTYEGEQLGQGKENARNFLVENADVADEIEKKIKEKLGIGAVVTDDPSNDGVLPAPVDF
Rv3671c inh: Rv3671c (M. tuberculosis) protease inhibition | P9WHR9 | inhibition, % at 5.96 µM | 320,000 compounds, 0.048% hits; in the data active = inhibition above about 38%;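 note: extracellular domain of Rv3671c used as enzyme; 0% = enzyme with DMSO and 100% = no enzyme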
UGM FP inh: Mtb UDP-galactopyranose mutase inhibition | P9WIQ1 | 320,000 compounds, 0.06% hits | inhibition, % at 10 µM | purified UGM, fluorescence polarization probe displacement; in the data active = inhibition above about 10%, passing the limit was not always enough
FadD28 binding: blocks FadD28 binding to the bisubstrate probe; fluorescence polarization; inhibition, % at 12.5 µM; 360,000 compounds, 0.22% hits; AID 588549; in the data active = inhibition above about 8.5%, passing the limit was not always enough
Mtb BioA inh: BioA (M. tuberculosis) enzyme inhibition | purified M. tuberculosis BioA enzyme, plate reader | inhibition, % at 9.99 µM | 360,000 compounds, 0.096% hits; in the data active = inhibition above about 40%
TcdB inh: inhibitors of Clostridioides difficile toxin B glycohydrolase; TcdB glycohydrolase enzymatic assay, plate reader; inhibition, % at 9.99 µM; 350,000 compounds, 0.24% hits; in the data active = inhibition above about 10%
Active calls of the source: *; ? = inconclusive; nt = no result shown. The list is not random: actives were taken first. Their share in the collection is about 0.9%.

SMILES	RecA splice inh	Rv3671c inh	UGM FP inh	FadD28 binding	Mtb BioA inh	TcdB inh
CCNC(=O)C[C@H]1CC[C@@H]2[C@@H](COc3ccc(NC(=O)c4ccc5c(c4)OCO5)cc3C(=O)N2C)O1	nt	nt	nt	nt	2	14*
COc1ccc(S(=O)(=O)N(C)C[C@@H]2OCCCC[C@H](C)Oc3ccc(N(C)C)cc3C(=O)N([C@@H](C)CO)C[C@@H]2C)cc1	nt	nt	nt	nt	-1	-14
COc1cc(/C=C2\CCc3c2nc2ccccc2c3C(=O)O)cc(OC)c1OC	-54	8	-1	6	2	2
CN1C(=O)c2cc(NC(=O)Nc3ccccc3)ccc2OC[C@H]2O[C@H](CC(=O)NC3CCC3)CC[C@H]21	nt	nt	nt	nt	20	0
CCOc1ccc(CN(C)C(=O)CCNC(=O)c2ccco2)cc1	nt	-5	-3	1	-4	1
COCCCNC(=O)c1ccc2c3c(onc13)-c1ccccc1C2=O	37*	-78	1	1	-1	nt
O=[N+]([O-])c1cccc2c([As](=O)(O)O)cccc12	35*	-6	2	-2	-1	1
C[C@H](CO)N1C[C@H](C)[C@H](CN(C)S(=O)(=O)c2cccs2)Oc2ncccc2C1=O	nt	nt	nt	nt	1	0
CC(=O)N(c1ccccc1C)S(=O)(=O)c1ccc(Cl)cc1	3	2	0	-1	nt	11*
CC(=O)c1ccc(NC(=O)Nc2ccc(NS(=O)(=O)c3ccc(C)cc3)cc2)cc1	11	-106	5	11*	nt	nt
C[C@@H]1CN([C@H](C)CO)C(=O)c2cc(NC(=O)Nc3ccccc3)ccc2O[C@@H](C)CCCCO[C@@H]1CN(C)Cc1ccc(Cl)c(Cl)c1	nt	nt	nt	nt	0	-2
CCN(CC)c1ccc(/C=c2\sc3nnc(-c4ccccc4Cl)n3c2=O)cc1	-1	-15	0	19*	-6	nt
CCOc1cc(/C=C(/C#N)C(=O)Nc2ccc(O)cc2)cc(Br)c1O	60*	-1	-15	?	nt	nt
O=C(CN1C(=O)CCC1=O)NNc1ccc2ccccc2c1	1	1	0	-5	0	82*
O=S(=O)(c1ccc(Cl)cc1)c1snnc1-c1ccccc1	81*	-4	-1	1	0	nt
Cc1csc(N=Nc2ccc(N(C)C)cc2)[n+]1[O-]	nt	nt	nt	-2	nt	13*
CCOc1ccc(CN(C)C(=O)CCl)cc1	55*	-3	2	-4	nt	-1
CO[C@H]1CN(C)C(=O)c2cc(NC(=O)C3CC3)ccc2OC[C@@H](C)N(Cc2cncnc2)C[C@H]1C	nt	nt	nt	nt	2	0
CC(=O)Nc1ccc(NC(=O)c2ccc(S(=O)(=O)N(C)c3ccccc3)cc2)cc1	nt	-8	1	-1	2	1
Cn1cc(C[C@@H](N)C(=O)O)c2ccccc21	nt	nt	nt	nt	nt	0
N#CCCN(C(=O)CCl)c1cccc(Cl)c1	45*	10	-2	0	1	3
CC(C)(C)c1ccc(NC(=S)NCc2cccs2)cc1	10	-4	-1	42*	nt	nt
C[C@@H]1CN([C@@H](C)CO)C(=O)c2cccc(NC(=O)CCCCCC(=O)Nc3ccccc3N)c2O[C@@H]1CN(C)S(=O)(=O)c1ccc(Cl)cc1	nt	nt	nt	nt	nt	-6
Cn1cccc1/C=C1/C(=O)NC(=S)N(Cc2ccc(F)cc2)C1=O	12	17	-1	44*	-2	1
FC(F)(F)c1cc(Cl)c2nc(-c3ccc(Cl)cc3)c(Cc3ccsc3)n2c1	nt	nt	nt	nt	nt	1
SMILES	RecA splice inh	Rv3671c inh	UGM FP inh	FadD28 binding	Mtb BioA inh	TcdB inh
O=C(O)CCN1C(=O)/C(=C\c2ccc(-c3nc4ccccc4s3)o2)SC1=S	-46	-4	-1	20*	-2	nt
Cc1nc(S/C(=C\c2ccc(-c3ccc(C(=O)O)c(Cl)c3)o2)C(=O)O)n[nH]1	-6	nt	nt	20*	0	-1
C=CSc1sc(Cl)c(N2CCOCC2)c1[N+](=O)[O-]	30*	-1	2	0	nt	0
COc1cc2c(cc1OC)C(C1C(=O)CC(C)(C)CC1=O)N(C(=O)CCl)CC2 (stereo not given)	-7	-11	-3	-2	nt	1
COc1cc(/C=C(\C#N)C(=O)NC2CCCCC2C)ccc1OS(=O)(=O)c1ccc(C)cc1 (stereo not given)	56*	-53	-2	0	0	nt
Cc1n[nH]c(=O)nc1Nc1ccc(O)cc1	-2	-1	-1	0	0	21*
C[C@H]1CN([C@@H](C)CO)C(=O)c2cccc(NC(=O)Nc3cccc4ccccc34)c2O[C@H]1CN(C)C(=O)Nc1ccc(C(F)(F)F)cc1	nt	nt	nt	nt	nt	-2
Cc1ccc(S(=O)(=O)Nc2ccc3c(c2)C(=O)N([C@@H](C)CO)C[C@H](C)[C@H](CN(C)S(=O)(=O)c2cccs2)O3)cc1	nt	nt	nt	nt	1	1
O=C(NCC(F)(F)F)[C@@H]1[C@@H](CO)[C@@H]2Cn3c(ccc(-c4ccncc4)c3=O)[C@@H]2N1Cc1ccncc1	nt	nt	nt	nt	3	0
COCc1[nH]nc2c1C(c1cccc(OC)c1)C(C#N)=C(N)O2 (stereo not given)	57*	-8	6	0	-4	nt
O=C(C[C@@H]1CC[C@@H]2[C@H](COC[C@@H](O)CN2C(=O)Nc2ccc(Cl)c(Cl)c2)O1)NCc1ccncc1	nt	nt	nt	nt	-1	11*
C/C(=N\NC(=O)c1ccccc1O)C1C(=O)c2ccccc2C1=O	27	22	1	?	3	nt
COc1ccc(CC(=O)NNC(=S)NC(=O)c2cccnc2)cc1	0	6	1	-2	0	15*
COc1ccc2c3c(n(C)c2c1)[C@@H](CO)N(C)CC31CN(S(=O)(=O)c2cccc(F)c2)C1	nt	nt	nt	nt	nt	1
CCCSc1nnc(Sc2nnnn2-c2ccccc2)s1	47*	-5	3	0	0	nt
Cc1nc(N)sc1C(=O)N/N=C/c1c[nH]c2ccccc12	-3	-4	0	9.9*	-1	nt
C[C@H](CO)N1C[C@H](C)[C@@H](CN(C)C)Oc2ccc(NC(=O)C3CCCCC3)cc2CC1=O	nt	nt	nt	nt	1	0
Cc1nn(C2CC(O)C(O)C(CO)O2)c(=O)[nH]c1=O (stereo not given)	nt	nt	nt	-3	nt	13*
C[C@@H]1CN([C@H](C)CO)S(=O)(=O)c2ccc(C#CC3(O)CCCC3)cc2O[C@H]1CN(C)C(=O)c1cccnc1	nt	nt	nt	nt	2	0
CCN(CC)S(=O)(=O)c1cc(C(=O)Nc2cccnc2Cl)ccc1Cl	2	1	-3	-1	nt	11*
C[C@@H](NC(=O)C[C@@H]1CC[C@@H]2[C@H](COC[C@H](O)CN2Cc2cc(F)ccc2F)O1)c1ccccc1	nt	nt	nt	nt	-1	1
CN1C(=O)c2cc(NC(=O)c3ccccc3Cl)ccc2OC[C@H]2O[C@@H](CC(=O)O)CC[C@@H]21	nt	nt	nt	nt	-2	0
O=C(O)c1cccc(NS(=O)(=O)c2ccc3c(c2)C(=O)c2ccccc2C3=O)c1	27	4	3	2	nt	-2
CCC(=O)N1CC[C@@H]2[C@H]1c1cc(-c3ccc(F)cc3)ccc1N(C)[C@@H]2CO	nt	nt	nt	nt	nt	0
Cc1ccc(C)c(C(=O)CN2C(=O)C(=O)N(C3CCCC3)C2=O)c1	nt	-9	-2	?	0	0

Screens as filed in PubChem.
